Legend:
Assay in all cases: PBM binding z-score (relative to random genomic background probes); higher = stronger binding; sequences stand for … in GC…GCGATTGACAGCGTAGAATGAAGG
[1] = system: PPARg:RXRa DBDmut IVT, anti-RXR (DBD mutation: RXRa K156A/R161A, NR concentration 270 nM, RXRa partner concentration 90 nM)
In short: (§1)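 Each nuclear receptor dimer, without ligand, was incubated for 1 h on custom Agilent 4×180K protein-binding microarrays. Binding was detected with antibodies against each partner (one per run), and scanned fluorescence was regression-normalized. The binding z-scores are referenced to random human genomic background probes.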

[2] = system: PPARg:RXRa IVT, anti-PPARg (NR concentration 270 nM, RXRa partner concentration 90 nM)
In short: as §1

[3] = system: PPARg DBDmut:RXRa IVT, anti-PPARg (DBD mutation: PPARg1 K132A/R137A, NR concentration 270 nM, RXRa partner concentration 90 nM)
In short: as §1

[4] = system: PPARg DBDmut IVT, anti-PPARg (DBD mutation: PPARg1 K132A/R137A, NR concentration 270 nM)
In short: as §1

[5] = system: PPARg homodimer (NR concentration 180 nM)
In short: as §1

[6] = system: PXR:RXRa (NR concentration 270 nM, RXRa partner concentration 90 nM)
In short: as §1

[7] = system: PXR homodimer (NR concentration 270 nM)
In short: as §1

[8] = system: RARa:RXR (NR concentration 270 nM, RXRa partner concentration 90 nM)
In short: as §1

[9] = system: RARa homodimer (NR concentration 270 nM)
In short: as §1

[10] = system: RARb:RXRa (NR concentration 270 nM, RXRa partner concentration 90 nM)
In short: as §1

[11] = system: RARb homodimer (NR concentration 270 nM)
In short: as §1

[12] = system: RARg:RXRa (NR concentration 270 nM, RXRa partner concentration 90 nM)
In short: as §1

[13] = system: RARg homodimer (NR concentration 270 nM)
In short: as §1

[14] = system: RXRa DBDmut IVT, anti-RXR (DBD mutation: RXRa K156A/R161A, NR concentration 90 nM)
In short: as §1

[15] = system: RXRa homodimer (NR concentration 180 nM)
In short: as §1

[16] = system: THRa:RXRa (NR concentration 90 nM, RXRa partner concentration 90 nM)
In short: as §1

[17] = system: THRa homodimer (NR concentration 90 nM)
In short: as §1

[18] = system: VDR homodimer (NR concentration 270 nM)
In short: as §1

Sequence	PBM binding z-score [1]	PBM binding z-score [2]	PBM binding z-score [3]	PBM binding z-score [4]	PBM binding z-score [5]	PBM binding z-score [6]	PBM binding z-score [7]	PBM binding z-score [8]	PBM binding z-score [9]	PBM binding z-score [10]	PBM binding z-score [11]	PBM binding z-score [12]	PBM binding z-score [13]	PBM binding z-score [14]	PBM binding z-score [15]	PBM binding z-score [16]	PBM binding z-score [17]	PBM binding z-score [18]
TCATATAGATAAACAGGTGAAAGTCCGTAAGTTA	2.87	1.36	0.902	1.03	1.33	1.07	0.573	1.37	1.53	0.536	0.615	0.467	0.388	1.94	1.33	0.561	0.191	0.676
CGTCAACGTTCAAGGTAACGTAACAGAAAGCAGC	-0.333	0.375	-0.0516	-0.229	-0.442	-0.292	-0.379	-0.0345	-0.412	0.89	0.184	0.115	0.672	0.181	0.245	1.48	0.849	-0.423
GCAGACCGGTGAAACGCAGGTAACTCAGGGTGGC	-0.72	-0.532	-1.77	-1.81	-1.43	-0.781	-1.17	-0.497	-1.38	-0.191	-0.498	-0.367	-0.32	-1.11	-0.345	0.683	-0.854	-0.771
CCAACTGGGGCAGAAAGGTTACCATACCATCCGG	3.25	3.34	0.0349	-0.823	0.624	1.1	0.0955	1.98	-0.139	2.03	2.5	1.72	1.37	-0.546	1.76	1.06	0.0988	-0.202
CTACCAAGGTGAACAAGGTCGTTGGTTACTATTC	1.96	2.45	0.303	-0.188	0.751	2.75	2.32	2.28	0.473	2.14	2.16	1.79	1.29	1.28	1.87	3.19	1.81	3.03
TCTTGTAGATCAACCGGAGGTTAAGAAAGATCGA	1.73	0.867	0.463	0.343	-0.156	0.984	0.000543	1.25	-0.186	0.743	0.462	1.22	0.219	0.651	0.914	1.12	-0.269	-0.0131
TCTTGTAGATCAGCAGGTTACGAAAGCTGGCCAA	1.6	0.645	-0.743	-0.301	-0.303	-0.0656	-0.456	0.298	-0.436	0.143	0.128	-0.124	-0.187	0.505	0.318	0.29	-0.291	-0.293
CAAACTAGGTCAAGGTCAACGTCGGTTTGTGCCA	8.4	8.81	6.29	2.23	4.73	5.27	1.97	5.42	2.12	5.36	5.65	6.16	6.86	2.58	5.91	4.62	4.3	3.89

Reference: the supplement of paper PMC6555819
